# HT1080 IDH1KD tx: kills HT-1080 cells with IDH1 knockdown; Potency, µM (titrated, usually from 46.1 µM), for the others: top-dose activity, negative = toxicity, most hits filed as cytotoxic; AID 686971; HT-1080 IDH1 knockdown viability, ATP luminescence, 48 h; 360,000 compounds, 2% hits;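 note: potency is the fitted concentration of half-maximal effect; 0% = DMSO wells and -100% = cell-free medium wells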
#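 After a 2 h attachment period, IDH1KD HT-1080 cells took pin-transferred compound for 48 h at 37 °C; ATP-based luminescence after 10 min room-temperature reagent incubation reported viability.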
# IL1B secr inh: inhibitors of inflammasome signaling (IL-1 beta secretion). activity change, % at 57.5 µM. THP-1 LPS/ATP IL-1B secretion, AlphaLISA, 16 h; stronger effect = lower value. 360,000 compounds, 4.7% hits. AID 743279; in the data active = activity change below about -50%; inconclusive = mostly about -30% to -49%
#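 Secreted IL-1B measured by AlphaLISA bead assay after 16 h compound exposure of THP-1 cells; compounds (final up to 57.5 uM) added 1 h before LPS (250 ng/mL) and ATP (1.25 mM) stimulation; lower signal means less secretion.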
# HT1080-NT tox: kills 2HG-producing HT-1080-NT fibrosarcoma cells; Potency, µM (series often up to 46.1 µM), for inactives: at the highest dose activity, negative = less viability, usual class: cytotoxic; HT-1080-NT fibrosarcoma viability, CellTiter-Glo ATP luminescence, 48 h; 360,000 compounds, 1.6% hits;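 note: NT is the 2HG producing partner of a matched IDH1 knockdown line; potency is the fitted concentration of half-maximal effect; 0% = DMSO-treated cells and -100% = media-only wells without cells; nearly all actives have a fitted effect of over 55% in size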
#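 Viability by CellTiter-Glo luminescence after 48 h compound exposure at 37C of HT-1080-NT cells (750/well, RPMI, 5% FBS). % activity scaled between DMSO wells and medium-only wells, then curve-fitted and categorized by curve class.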
# DT40 TDP1 CPT: DT40-hTDP1 cell growth loss with CPT. Potency, µM (highest dose often 46.2 µM), for the others: at the top dose activity change, negative = growth inhibition, actives largely listed as inhibitors. 420,000 compounds, 12% hits. chicken DT40 Tdp1-/-;hTDP1 cells + 20 nM CPT, ATP luminescence, 48 h; note: potency is the fitted concentration of half-maximal effect; nearly all actives have a fitted effect of over 55% in size
#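 Cell growth measured by CellTiter-Glo luminescence after a minimum 48 h, 37 C compound exposure with 20 nM CPT in Tdp1-knockout DT40 cells stably expressing hTDP1, seeded 400/well; qHTS titration format.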
# DT40 TDP1 no CPT: qHTS for Inhibitors of human tyrosyl-DNA phosphodiesterase 1 (TDP1): qHTS in cells in absence of CPT. DT40 Tdp1-/- hTDP1 cells, no CPT, ATP luminescence, 48 h. Potency, µM (doses to about 46.2 µM), inactives show top-dose activity change, negative = growth inhibition, hits mostly inhibitors. 420,000 compounds, 15% hits; note: potency is the fitted concentration of half-maximal effect; nearly all actives have a fitted effect of over 55% in size
#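 No-CPT arm: Tdp1-/-;hTDP1 DT40 cells (400/well) plus compounds, incubated ≥48 hr at 37 °C. Readout CellTiter-Glo luminescence.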
# An asterisk follows results filed as active; ? = inconclusive; nt = no result shown. An excerpt weighted towards active compounds, which were near 19% of everything screened. Unless noted, calls come from the whole dose curve; as a rule, active = well fitted curve in the direction sought with a large enough effect; inconclusive = small, poorly fitted or top-dose-only effect, or another doubt; inactive = no such curve, though single readings can be large; an effect the other way counts as inactive or inconclusive. Unless noted, % is set by controls: 0 for no effect and ±100 for the full control effect.
SMILES,HT1080 IDH1KD tx,IL1B secr inh,HT1080-NT tox,DT40 TDP1 CPT,DT40 TDP1 no CPT
CC(=O)Nc1cccc(-c2cc(NC=O)c3ncc(-c4cccc(C(C)=O)c4)n3c2)c1,?,192.3,?,?,20.6µM*
Cc1nc(-c2ccccc2)sc1C(=O)/C=C/c1ccc(Cl)cc1,11.3%,-85.5*,8.4%,14.6µM*,23.1µM*
O=C(NC(Cc1c[nH]c2ccccc12)C(=O)Nc1ccc(OC(F)(F)F)cc1)c1cccs1 (stereo unspecified),20.6µM*,-67.9*,?,?,?
COc1ccccc1NC(=S)NCc1ccccn1,-12.3%,0.0,19.2%,2.31µM*,4.11µM*
O=C(Nc1ccc(F)c(Cl)c1)c1cc(S(=O)(=O)N2CCCc3ccccc32)ccc1F,nt,nt,nt,13µM*,14.6µM*
C[C@H](O)[C@@H](C(=O)N1CCN(C(=O)OC(C)(C)C)CC1)n1cc(CCCCNC(=O)OC(C)(C)C)nn1,2.2%,0.5,5.5%,-23.4%,?
Cc1ccc(C)c(N(CC(=O)NC2CCCC2)S(=O)(=O)c2ccccc2)c1,-21.7%,?,-24.2%,11.6µM*,8.2µM*
NC(c1csc(Nc2ccccn2)n1)c1ccccc1Cl (stereo unspecified),-6.7%,2.6,-1.1%,?,?
COc1ccc2nc(N=NC3=C(O)CC(C)(C)CC3=O)sc2c1,?,140.8,-17.2%,5.17µM*,5.8µM*
CCOC(=O)c1c(NC(=O)COC(=O)CNC(=O)c2ccco2)sc(C)c1C,-10.3%,-6.2,-3.0%,5.8µM*,?
C[C@](N)(C(=O)O)c1ccc(-c2nn[nH]n2)cc1,nt,nt,nt,11.2%,1.2%
COc1cccc(C2(O)CCN(C(=O)C3CCC3)CC2)c1,-1.3%,-14.2,-6.0%,-0.1%,-11.8%
COc1ccc(C(O)(CCc2ccccc2)CCN2CCCCC2)cc1 (stereo unspecified),-21.5%,-1.7,-16.0%,?,?
CCCN1CCN(c2ncnc3c2nnn3Cc2ccccc2)CC1,?,22.6,-15.9%,16.4µM*,20.6µM*
CC1(C(=O)Nc2ccc(F)c(Cl)c2)Cc2c(-c3ccc(C(N)=O)cc3)ccnc2O1 (stereo unspecified),20.6µM*,-79.2*,?,20.6µM*,18.4µM*
CCC(=O)Nc1ccc(-c2nc(-c3ccccc3)n(CC(=O)N3CCCCC3)n2)cc1,-1.1%,-7.0,-3.6%,-20.5%,-33.2%
CCOC(=O)c1cccc(NC(=O)c2ccc3c(c2)OCO3)c1,-11.9%,-84.7*,0.7%,14.6µM*,11.6µM*
CC(=O)c1c(C)nc2ccccn12,2.0%,-5.0,15.0%,-12.9%,8.1%
COc1cc(OC)cc(C(=O)Nc2nc(CC(=O)NCCc3ccccc3)cs2)c1,1.4%,?,-2.3%,?,?
Cc1cccc(OCC(=O)Nc2ccccc2OCc2cc(=O)n3ccccc3n2)c1,nt,nt,nt,-9.8%,1.4%
O=C(O)CSCC(=O)N1CCN(c2ccnc3cc(Cl)ccc23)CC1,8.2%,1.3,5.7%,2.6%,7.7%
CN(C(=O)C=Cc1ccco1)c1ccccc1,13.9%,-5.2,22.7%,?,?
COC(=O)[C@]12CCCCC=C1N(Cc1ccccc1)C(=O)[C@H](CC(=O)N1CCN(C(=O)c3ccco3)CC1)C2,13.6%,-3.2,8.5%,?,?
O=S(=O)(Nc1ccc(-n2cnnn2)cc1)c1cccc(F)c1,8.3%,-10.7,10.0%,-11.6%,-11.8%
Cc1cc(S(=O)(=O)N2CCOCC2)c(C)s1,3.7%,8.8,7.2%,-16.9%,2.9%
O=C(CBr)N1CCc2ccccc2C(c2ccccc2)C1 (stereo unspecified),20.6µM*,15.1,25.9µM*,2.59µM*,2.59µM*
CCCCCNC(=O)C(c1ccc(C(F)(F)F)cc1)n1c(=O)c(-c2ccco2)nc2ccccc21 (stereo unspecified),-24.0%,59.2,?,?,18.4µM*
CCc1nc2ccc(C(=O)Nc3ccc(OC)c(OC)c3)cn2c1N(C)C(=O)Cc1ccccc1,14.8%,-2.9,9.1%,14.6%,-2.9%
CCc1nc2c(OCCn3cccc3)cccn2c1N(C=O)Cc1ccc(OC)cc1,-1.8%,-22.5,-24.5%,20.6µM*,?

# Screening results deposited in PubChem BioAssay by National Center for Advancing Translational Sciences (NCATS).
